Compound activity: PubChem, University of Kansas High Throughput Screening Laboratory
Hits are enriched below; roughly 3.6% of the tested compounds scored in any of these assays.
Pf apPOL block – Pf-apPOL inhibitors, biochemical, fluorescence | Plasmodium falciparum apicoplast DNA polymerase (apPOL) | Recombinant Pf-apPOL, molecular beacon fluorescence, 1.5 h | inhibition, % at 10 µM | 210,000 tested, 0.25% active | AID 1794808, 2022
mHTT CaM bind – mutant huntingtin-calmodulin interaction inhibitors – biochemical, AlphaScreen, primary screen. 190,000 tested, 3.6% active. AlphaScreen His-mHTT/GST-CaM binding, luminescence. P42858. inhibition, % at 15 µM. AID 1671202, 2021;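 note: 0% = both proteins with DMSO and 100% = one protein alone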
* = called active by the depositor; nt = no result shown; ! = not confirmed by another sample. Cut-off read from the data, not from the text of the source: active = inhibition above about 50%; inactive = the rest.

SMILES	Pf apPOL block	mHTT CaM bind
COc1cc(Br)cc(/C=C/[N+](=O)[O-])c1O	-1	72*
COc1ccc(CCNC2CCSC2)cc1OC (configuration not stated)	-5	2
CCn1cc(C(=O)NCc2ccc3c(c2)OCO3)c2cccnc21	-11	12
Cc1nc(C(=O)Nc2ccc3c(c2)OCCO3)c(C)n1C1CCN(C)CC1	3	14
N#CC1=C(N)C(C#N)(C#N)C(c2ccccc2C(F)(F)F)C2CSCC=C12 (configuration not stated)	-3	55*
CCSc1nccc(OC(NC(=O)c2ccccc2)C(Cl)(Cl)Cl)n1 (configuration not stated)	-5	-1
Cc1ccc(CN2CCN(Cc3ccccc3)CC2)cc1	-11	1
C#CCOc1c(I)cc(/C=C/[N+](=O)[O-])cc1OC	0	14
COc1cccc(C=C2Oc3cc(OC(=O)N(C)C)ccc3C2=O)c1	0	11
NC(=NCCC[C@H](N)C(=O)O)N[N+](=O)[O-]	-9	nt
O=c1c2ccccc2nc(/C=C/c2ccc([N+](=O)[O-])cc2)n1-c1cccnc1	-7	0
COc1ccc2c(c1)C1(CCN(S(=O)(=O)c3ccc4c(c3)OCCO4)C1)C(=O)N2 (configuration not stated)	-5	3
COc1ccc(N=Cc2cc3c(cc2O)OC(N)=C(C#N)C3c2ccco2)cc1 (configuration not stated)	-3	71*
Cc1cccc(NC(=O)C2C(C)(C)C2(C)C)c1C	-2	-12
OC(CN(Cc1ccccc1)Cc1ccccc1)c1ccc2cc[nH]c2c1 (configuration not stated)	3	68*
O=C1C2CCCN2C(c2cccnc2)N1c1ccc(Cl)c(Cl)c1 (configuration not stated)	-2	21
COc1ccccc1CCNCc1ccc2c(c1)OCO2	-10	1
COc1ccccc1N1CCN(Cc2ccc(Br)s2)CC1	-2	2
O=c1c2ccccc2nc(/C=C/c2cccc([N+](=O)[O-])c2)n1-c1ccccn1	91*!	2
CC12CC(=C(O)C(F)(F)F)C(=O)C=C1CCC1C2CCC2(C)C(O)CCC12 (configuration not stated)	-8	nt
COc1ccc(NC(=O)CN2C(=O)CN=C(c3ccccc3)c3cc(Cl)ccc32)cc1OC	-18	76*
CC12CN3CC(C)(CN(C1)C3c1ccccn1)C2O (configuration not stated)	-15	100*
Cc1cccc(-n2c(-c3cccnc3)nc3ccccc3c2=O)c1	-10	100*
COc1cccc(-n2c(/C=C/c3cccc([N+](=O)[O-])c3)nc3ccccc3c2=O)c1	-1	26
CC(C)c1ccc(C2NCc3ccccc3-n3cccc32)cc1 (configuration not stated)	nt	28
SMILES	Pf apPOL block	mHTT CaM bind
NCCc1c[nH]c2ccccc12	4	nt
Cc1ccc(-c2nc3ccccc3c(=O)n2-c2cccnc2)cc1	-8	2
CCN(CC)C(=O)c1ccc(NC(=O)c2ncn[nH]2)cc1	1	21
O=C(CN1CCN(c2ccc(F)cc2)CC1)Nc1ccc(Cl)cc1C(=O)c1ccccc1	-1	72*
Cc1ccc(-n2cccc2C=C2C(=O)NC(=O)NC2=O)cc1Cl	4	80*
O=C(Cc1cccs1)N1CCCN(C2CCN(Cc3ccc(F)cc3)C2=O)CC1 (configuration not stated)	0	60*
COc1cc(CNCCc2cccc(Cl)c2)c([N+](=O)[O-])cc1OC	-1	57*
Cc1cccc(OC(=O)N2CCOCC2)c1	-6	-3
Brc1cccc(C2CC(c3cccnc3)Nc3nnnn32)c1 (configuration not stated)	9	-3
O=C1NC(=O)C(Cc2ccc(F)cc2)C(=O)N1	-5	-6
Cc1ccccc1-n1c(/C=C2\C(=O)Nc3ccc(Br)cc32)nc2ccccc2c1=O	5	44
COc1ccccc1N1CCN(Cc2ccc(O)cc2)CC1	-3	-3
COc1cc2c(cc1OC)C1c3cc([N+](=O)[O-])ccc3Oc3cc(C#N)c(C#N)cc3N1CC2 (configuration not stated)	-2	13
O=C(CN1C(=O)CN=C(c2ccccc2)c2ccccc21)Nc1cccc(Cl)c1	-1	27
CN1CCN(Cc2ccc[nH]2)CC1	-6	30
COc1ccc2c(c1)C1(CCN(S(=O)(=O)c3ccc(C)cc3)C1)C(=O)N2 (configuration not stated)	1	5
O=[N+]([O-])c1ccc(NCCc2ccccc2)c2ncccc12	-2	8
CC(=O)N1CC(=O)Nc2ccc(Br)cc2C1c1ccccc1Cl (configuration not stated)	-3	16
O=C(O)C1Nc2c(F)cccc2C2C(Cl)C(Sc3ccccc3[N+](=O)[O-])CC12 (configuration not stated)	1	68*
O=C1C=CC(=O)c2c(O)cccc21	97*	nt
